Structures can show the parent of a compound that is named as a salt. ± gives the standard deviation of the averaged measurements.
What follows are molecules tested on E. coli TESEC Mtb DapB (assay: growth (OD600 after 10 h); higher = more growth (less inhibition)). Settings: arabinose induction (level): High; compound 0.1 mM; raw OD600 reference: median of DMSO wells […], cell-free background 0.041.
Protocol: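 TESEC E. coli strains in which the native enzyme is deleted and replaced by arabinose-inducible Mtb Asd, DapB, CysH or TrpD, each grown in its selective medium. Strains were screened against the Prestwick library at 0.1 mM and 1% DMSO in 384-well format at low and high arabinose induction. Growth is read as OD600 after 10 h in triplicate.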

Q: With `CCOc1ccccc1OCC1CNCCO1` (stereo not given) [Viloxazine hydrochloride] as the molecule, how does the growth read?
A: 0.172 ± 0.029

Q: For `CN[C@@H]1[C@@H](O[C@H]2O[C@H](CO)[C@@H](N)[C@H](O)[C@H]2O)OC2C[C@@H](N)[C@@H](O[C@H]3[C@H](O)[C@@H](O)[C@H](N)C[C@@H]3N)OC2[C@@H]1O` (stereo not given in full) [Apramycin], which growth is on record?
A: 0.0527 ± 0.0023

Q: Which growth does the source give for `CCOC(=O)[C@H](CCc1ccccc1)N[C@@H](C)C(=O)N1CCC[C@H]1C(=O)O` [Enalapril maleate] here?
A: 0.188 ± 0.018

Q: How did the growth turn out when `Fc1ccc(C(c2ccc(F)cc2)N2CCN(C/C=C/c3ccccc3)CC2)cc1` [Flunarizine dihydrochloride] was run?
A: 0.0896 ± 0.0018

Q: For `CC[C@@]1(O)C(=O)OCc2c1cc1n(c2=O)Cc2cc3c(CN(C)C)c(O)ccc3nc2-1` [Topotecan], which growth is on record?
A: 0.202 ± 0.067

Q: With `O=C(O)CNC(=O)C(CS)Cc1ccccc1` (stereo not given) [Thiorphan] as the molecule, how does the growth read?
A: 0.202 ± 0.019

Q: `CCOC(=O)C1=C(C)NC(C)=C(C(=O)OC)C1c1cccc(Cl)c1Cl` (stereo not given) [Felodipine] was tested. Which growth did it give?
A: 0.07363 ± 0.0005

Q: `CC(=O)O[C@]1(C(C)=O)CC[C@H]2[C@@H]3C=C(C)C4=CC(=O)CC[C@]4(C)[C@H]3CC[C@@]21C` [Megestrol acetate] was tested. Which growth did it give?
A: 0.2058 ± 0.0013

Q: For `CN[C@H](CC(C)C)C(=O)N[C@H]1C(=O)N[C@@H](CC(N)=O)C(=O)N[C@H]2C(=O)N[C@H]3C(=O)N[C@H](C(=O)N[C@H](C(=O)O)c4cc(O)cc(O)c4-c4cc3ccc4O)[C@H](O)c3ccc(c(Cl)c3)Oc3cc2cc(c3O[C@@H]2O[C@H](CO)[C@@H](O)[C@H](O)[C@H]2O[C@H]2C[C@](C)(N)[C@H](O)[C@H](C)O2)Oc2ccc(cc2Cl)[C@H]1O` [Vancomycin hydrochloride], which growth is on record?
A: 0.0659 ± 0.0035

Q: With `Nc1ncn(C2OC(CO)C(O)C2O)c(=O)n1` (stereo not given) [Azacytidine-5] as the molecule, how does the growth read?
A: 0.199 ± 0.03

Q: `CC[C@H](C)C(=O)O[C@H]1C[C@@H](C)C=C2C=C[C@H](C)[C@H](CC[C@@H]3C[C@@H](O)CC(=O)O3)[C@H]21` [Lovastatin] was tested. Which growth did it give?
A: 0.163 ± 0.018

Q: How did the growth turn out when `CCN(CC)CCNC(=O)c1cc(S(C)(=O)=O)ccc1OC` [Tiapride hydrochloride] was run?
A: 0.183 ± 0.023

Q: How did the growth turn out when `Cc1cccn2c(=O)c(-c3nnn[nH]3)cnc12` [Pemirolast potassium] was run?
A: 0.212 ± 0.028

Q: For `CCC1(C)CC(=O)NC1=O` (stereo not given) [Ethosuximide], which growth is on record?
A: 0.1866 ± 0.0016

Q: How did the growth turn out when `O=C(O)COCCN1CCN(C(c2ccccc2)c2ccc(Cl)cc2)CC1` (stereo not given) [Cetirizine dihydrochloride] was run?
A: 0.168 ± 0.013

Q: For `CCN[C@H]1C[C@H](C)S(=O)(=O)c2sc(S(N)(=O)=O)cc21` [Dorzolamide hydrochloride], which growth is on record?
A: 0.199 ± 0.016

Q: `CC(N)CCCC(C)(C)O` (stereo not given) [Heptaminol hydrochloride] was tested. Which growth did it give?
A: 0.188 ± 0.0059

Q: `Cn1c(=O)c2c(ncn2CCO)n(C)c1=O` [Etofylline] was tested. Which growth did it give?
A: 0.192 ± 0.0028

Q: `CNC[C@H](O)[C@@H](O)[C@H](O)[C@H](O)CO` [Meglumine] was tested. Which growth did it give?
A: 0.199 ± 0.049

Q: Which growth does the source give for `CC(=O)[C@@]1(O)CC[C@H]2[C@@H]3C[C@H](C)C4=CC(=O)C=C[C@]4(C)[C@@]3(F)[C@@H](O)C[C@@]21C` [Fluorometholone] here?
A: 0.209 ± 0.0065

Same assay, conditions: arabinose induction (level): Low; compound 0.1 mM; raw OD600 reference: median of DMSO wells 0.227, cell-free background 0.041

Q: With `CCOc1ccccc1OCC1CNCCO1` (stereo not given) [Viloxazine hydrochloride] as the molecule, how does the growth read?
A: 0.211 ± 0.019

Q: `CN[C@@H]1[C@@H](O[C@H]2O[C@H](CO)[C@@H](N)[C@H](O)[C@H]2O)OC2C[C@@H](N)[C@@H](O[C@H]3[C@H](O)[C@@H](O)[C@H](N)C[C@@H]3N)OC2[C@@H]1O` (stereo not given in full) [Apramycin] was tested. Which growth did it give?
A: 0.048 ± 0.0016

Q: Which growth does the source give for `CCOC(=O)[C@H](CCc1ccccc1)N[C@@H](C)C(=O)N1CCC[C@H]1C(=O)O` [Enalapril maleate] here?
A: 0.268 ± 0.029

Q: With `Fc1ccc(C(c2ccc(F)cc2)N2CCN(C/C=C/c3ccccc3)CC2)cc1` [Flunarizine dihydrochloride] as the molecule, how does the growth read?
A: 0.163 ± 0.065

Q: For `CC[C@@]1(O)C(=O)OCc2c1cc1n(c2=O)Cc2cc3c(CN(C)C)c(O)ccc3nc2-1` [Topotecan], which growth is on record?
A: 0.178 ± 0.014

Q: For `O=C(O)CNC(=O)C(CS)Cc1ccccc1` (stereo not given) [Thiorphan], which growth is on record?
A: 0.236 ± 0.019

Q: `CCOC(=O)C1=C(C)NC(C)=C(C(=O)OC)C1c1cccc(Cl)c1Cl` (stereo not given) [Felodipine] was tested. Which growth did it give?
A: 0.0792 ± 0.032

Q: `CC(=O)O[C@]1(C(C)=O)CC[C@H]2[C@@H]3C=C(C)C4=CC(=O)CC[C@]4(C)[C@H]3CC[C@@]21C` [Megestrol acetate] was tested. Which growth did it give?
A: 0.248 ± 0.034

Q: How did the growth turn out when `CN[C@H](CC(C)C)C(=O)N[C@H]1C(=O)N[C@@H](CC(N)=O)C(=O)N[C@H]2C(=O)N[C@H]3C(=O)N[C@H](C(=O)N[C@H](C(=O)O)c4cc(O)cc(O)c4-c4cc3ccc4O)[C@H](O)c3ccc(c(Cl)c3)Oc3cc2cc(c3O[C@@H]2O[C@H](CO)[C@@H](O)[C@H](O)[C@H]2O[C@H]2C[C@](C)(N)[C@H](O)[C@H](C)O2)Oc2ccc(cc2Cl)[C@H]1O` [Vancomycin hydrochloride] was run?
A: 0.0604 ± 0.0036

Q: With `Nc1ncn(C2OC(CO)C(O)C2O)c(=O)n1` (stereo not given) [Azacytidine-5] as the molecule, how does the growth read?
A: 0.193 ± 0.027

Q: Which growth does the source give for `CC[C@H](C)C(=O)O[C@H]1C[C@@H](C)C=C2C=C[C@H](C)[C@H](CC[C@@H]3C[C@@H](O)CC(=O)O3)[C@H]21` [Lovastatin] here?
A: 0.192 ± 0.023

Q: How did the growth turn out when `CCN(CC)CCNC(=O)c1cc(S(C)(=O)=O)ccc1OC` [Tiapride hydrochloride] was run?
A: 0.218 ± 0.035

Q: Which growth does the source give for `Cc1cccn2c(=O)c(-c3nnn[nH]3)cnc12` [Pemirolast potassium] here?
A: 0.223 ± 0.014

Q: `CCC1(C)CC(=O)NC1=O` (stereo not given) [Ethosuximide] was tested. Which growth did it give?
A: 0.245 ± 0.052

Q: For `O=C(O)COCCN1CCN(C(c2ccccc2)c2ccc(Cl)cc2)CC1` (stereo not given) [Cetirizine dihydrochloride], which growth is on record?
A: 0.199 ± 0.019

Q: How did the growth turn out when `CCN[C@H]1C[C@H](C)S(=O)(=O)c2sc(S(N)(=O)=O)cc21` [Dorzolamide hydrochloride] was run?
A: 0.253 ± 0.023

Q: `CC(N)CCCC(C)(C)O` (stereo not given) [Heptaminol hydrochloride] was tested. Which growth did it give?
A: 0.195 ± 0.02

Q: `Cn1c(=O)c2c(ncn2CCO)n(C)c1=O` [Etofylline] was tested. Which growth did it give?
A: 0.264 ± 0.098

Q: With `CNC[C@H](O)[C@@H](O)[C@H](O)[C@H](O)CO` [Meglumine] as the molecule, how does the growth read?
A: 0.235 ± 0.017

Q: Which growth does the source give for `CC(=O)[C@@]1(O)CC[C@H]2[C@@H]3C[C@H](C)C4=CC(=O)C=C[C@]4(C)[C@@]3(F)[C@@H](O)C[C@@]21C` [Fluorometholone] here?
A: 0.272 ± 0.017

Source: the supplement of paper PMC9262897, “Low-cost anti-mycobacterial drug discovery using engineered E. coli” (Nature Communications, 2022)
